Screens deposited in PubChem by The Scripps Research Institute Molecular Screening Center.
LYPLA2 inh – counter-screen for PME1 inhibitors: inhibitors of human LYPLA2; O95372; recombinant LYPLA2, FP-Rh probe fluorescence polarization; inhibition, % at 5.9 µM; hit rate 0.38% among 320,000; AID 2177;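 active = inhibition above the screen-wide mean plus 3 SD, limit set per campaign, cut at about 26% in these data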;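 also: 0% = LYPLA2 with DMSO and 100% = wells lacking LYPLA2 enzyme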
EBNA-1 inhibitor – blocks EBNA-1 binding to DNA; EBNA-1 DNA binding, fluorescence polarization; inhibition, % at 14.8 µM; hit rate 0.34% among 300,000; AID 1950; in the data active = inhibition above about 28%
ZTA DNA inh – ZTA (EBV) inhibition in EBNA-1 counter-screen; P03206; ZTA-DNA binding, fluorescence polarization; inhibition, % at 11 µM; hit rate 0.15% among 320,000; in the data active = inhibition above about 33%
PAD4 FP inh – inhibitors of human PAD4; recombinant PAD4, RCA probe fluorescence polarization; inhibition, % at 6.36 µM; hit rate 0.41% among 330,000;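 active = percent inhibition above a cutoff equal to the mean of all tested compounds plus 3 SD, cut at about 15% in these data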;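 also: 0% = PAD4 with RCA probe and DMSO and 100% = probe without PAD4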
LYPLA1 counter – LYPLA1 (human) inhibition in PME1 counter-screen; O75608; recombinant LYPLA1, FP-Rh probe fluorescence polarization; inhibition, % at 5.9 µM; hit rate 0.16% among 320,000; AID 2174;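 active = inhibition above the mean of all tested compounds plus 3 SD, set per campaign, cut at about 14% in these data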;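 also: inhibitors block serine hydrolase probe labeling of LYPLA1 so polarization falls; 0% = enzyme with DMSO and 100% = wells lacking LYPLA1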
GSTO1 inh – counter-screen for RBBP9 inhibitors: inhibitors of human GSTO1; P78417; recombinant GSTO1, activity-based probe fluorescence polarization; inhibition, % at 5.96 µM; hit rate 1.1% among 300,000;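 active = inhibition above the campaign mean inhibition plus 3 SD, cut at about 35% in these data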;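 also: 0% = GSTO1-1 with DMSO and 100% = wells lacking GSTO1-1 enzyme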
Starred values were filed as active, the others as inactive; nt = no result given. In the library only some 1.7% were active in any assay of this set; here they are far more common.

SMILES | LYPLA2 inh | EBNA-1 inhibitor | ZTA DNA inh | PAD4 FP inh | LYPLA1 counter | GSTO1 inh
Nc1ccc(O)c2ccccc12 | -1.8 | 1.9 | -6.8 | 9.5 | 0.8 | 61.9*
Cc1c(C#N)c(NC(=O)CCl)n(Cc2cccs2)c1C | 4.3 | -10.0 | -9.2 | 4.0 | 4.3 | 86.7*
CCOC(=O)CC(NC(=O)C(CC)c1ccccc1)c1ccccc1Cl (stereo not drawn) | 1.8 | -5.4 | -9.1 | -1.0 | -1.4 | -0.4
COc1ccc(NC(=O)CC2Nc3cccc4cccc(c34)NC2=O)cc1 (stereo not drawn) | 10.9 | -20.9 | -2.1 | -10.6 | 3.8 | 31.8
O=C(CCCN1C(=O)S/C(=C\c2ccccc2)C1=O)NNC(=O)c1ccccc1O | 4.2 | -11.5 | 20.9 | 8.6 | 1.8 | 1.1
CCNC(=S)N=Nc1c(O)[nH]c2ccc([N+](=O)[O-])cc12 | 2.1 | 0.2 | -17.0 | -4.3 | -1.4 | 45.3*
COc1ccc(CCNC(=O)Nc2ccc(F)cc2F)cc1OC | -0.4 | -4.6 | 1.2 | 0.6 | -3.0 | -0.8
Cn1c(=O)c2ccccc2n2c(=S)[nH]nc12 | -0.9 | -5.8 | 7.0 | 4.5 | -5.6 | 3.0
Nc1ccc(N=Nc2ccccc2)c2ccccc12 | 6.3 | 3.2 | -3.7 | -0.2 | -1.0 | 4.5
CCCCNC1=CC(=O)C(=O)c2ccccc21 | 8.0 | 1.9 | -3.4 | -1.1 | 0.9 | 47.7*
CN(CCCC(=O)N1CCCC(C(N)=O)C1)S(=O)(=O)c1ccc(F)cc1 (stereo not drawn) | -0.9 | -12.3 | -15.9 | -0.2 | 1.2 | 8.6
Cc1ccc(-n2sc3ccccc3c2=O)cc1S(=O)(=O)N1CCCCC1 | -1.3 | 5.3 | 1.7 | 25.5* | 0.3 | 8.8
O=C1NC(=O)[C@@H]2C3c4ccccc4C=CN3[C@H](C(=O)c3cccs3)[C@H]12 (stereo partly drawn) | 13.3 | -6.9 | -2.0 | 7.6 | 8.0 | 35.4*
COc1ccc(/C=C2\SC(=O)N(CC(=O)NNC(=O)c3ccccc3O)C2=O)cc1OC | 1.0 | 1.4 | -12.3 | 2.3 | 2.2 | 38.0*
CCc1ccc(C(=O)CSc2nc3cc(S(=O)(=O)N4CCOCC4)ccc3n2CC)cc1 | 4.7 | 3.2 | -2.7 | -0.3 | 0.9 | 35.7*
CCOc1ccc(Nc2nc(N)nc(CCl)n2)cc1 | -4.8 | -4.4 | -10.2 | -2.1 | -1.4 | 81.8*
COc1ccc(CC(=O)NNc2ncnc3c2cnn3-c2ccc(C)cc2)cc1 | -7.9 | 96.9* | 2.6 | 1.3 | -2.9 | 1.5
COc1cc(OC)c(OC)cc1CCC(C)NC(=O)Cc1ccccc1 (stereo not drawn) | -0.1 | -4.5 | -12.7 | 7.0 | -8.4 | 16.4
COCC(=O)c1[nH]c2ccccc2c1C | 6.5 | -0.7 | -0.3 | 5.9 | 1.9 | 26.9
COc1cccc(NC(=O)CSc2nc(=O)n(Cc3ccncc3)c3c2CCCC3)c1 | 6.4 | -1.8 | -4.9 | -3.2 | 1.3 | 0.0
Oc1cc2c(cc1O)C1c3ccc(O)c(O)c3OCC1(O)C2 (stereo not drawn) | 3.1 | -12.6 | -4.5 | 3.5 | 0.6 | 49.0*
O=C1CC(CSc2ccc(Cl)cc2)=NN1 | 1.0 | -2.1 | -15.3 | 3.8 | 0.3 | 37.0*
O=C(O)C(S)C(S)C(=O)O (stereo not drawn) | 5.0 | 7.5 | 18.2 | 1.8 | -6.4 | 64.2*
Cc1nnc(SCC(=O)N2CCN(C(=O)c3ccco3)CC2)n1-c1ccccc1 | 0.5 | 5.0 | -5.0 | -2.5 | -1.8 | -1.9
Cc1ccc(C)c(S(=O)(=O)Nc2cc(SCC(=O)O)c(O)c3ccccc23)c1 | 35.0* | 7.6 | -2.5 | 32.5* | 3.6 | 87.0*
COC(=O)CCC(=O)OC1(C)C(=O)C=C2C=C(C3CC3)N(C(CO)CO)C=C2C1=O (stereo not drawn) | -1.3 | 0.9 | -0.3 | -5.0 | -2.2 | 23.0
O=C(O)CCC1c2cc3c4cc2OC2Oc5cc6c(cc51)C(CCC(=O)O)c1cc5c7cc1OC(O6)c1cc6cc(c1)Oc1cc(cc(C(=O)O)c1)Oc1cc8cc(c1)C(Oc1cc(c(cc1C5CCC(=O)O)C3CCC(=O)O)OC(O4)c1cc(cc(c1)Oc1cc(cc(C(=O)O)c1)O8)Oc1cc(cc(C(=O)O)c1)Oc1cc(cc2c1)Oc1cc(cc(C(=O)O)c1)O6)O7 (stereo not drawn) | -169.3 | 102.0* | 105.5* | -150.3 | -84.2 | -181.6
COc1cccc(N2CC(C(=O)Nc3nnc(SCC(=O)Nc4cc(C)on4)s3)CC2=O)c1 (stereo not drawn) | -2.3 | 8.6 | 9.3 | -1.6 | -2.1 | 2.2
CC(C)(CC(=O)O)CC(=O)NCc1c(Cl)cccc1Sc1ccc(Cl)cc1 | -1.0 | 0.0 | -0.5 | -4.6 | 3.3 | 37.3*
Cc1cc(C)c2oc(-c3ccc(C)c(NC(=S)NC(=O)c4cccs4)c3)nc2c1 | -6.5 | 2.5 | 4.9 | -1.3 | 1.5 | 2.7
